Source: PubChem BioAssay (NCATS)
For part of these data: Results with a measured potency or affinity are listed apart. The source made the active and inactive calls.

Experiments:
[1] = Ebola virus entry assay, green fluorescence channel
[2] = Ebola virus entry assay, blue channel fluorescence
[3] = Ebola virus entry assay, green fluorescence channel; remark: listed apart in the source
[4] = Ebola virus entry assay, ratio channel readout
[5] = Ebola virus entry assay, blue channel fluorescence; remark: listed apart in the source
[6] = Ebola virus entry assay, ratio channel
[7] = Ebola virus entry assay, green channel fluorescence
[8] = Ebola virus entry assay, blue channel fluorescence; remark: listed apart in the source
[9] = Ebola virus entry assay, reporter ratio channel; AC50: Channel type: primary unless noted; outcome: Channel type: primary unless noted
[10] = Ebola virus entry assay, blue channel (ratio component)
[11] = qHTS profiling of the MIPE4 collection as inhibitors of Plasmodium falciparum (3D7) proliferation (AID 743344);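 note: scaled between DMSO vehicle wells and 0.29 µM artemisinin as full inhibition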; conditions: P. falciparum 3D7 in erythrocytes, SYBR Green DNA fluorescence, 72 h; at 28.5 µM (top of the series) unless noted
Outline: (§1)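 Parasite DNA was quantified by SYBR Green I fluorescence (ex 485, em 535 nm) after overnight lysis in saponin/Triton buffer at room temperature. Cultures at 0.3% parasitemia and 2.5% hematocrit were first exposed to compound for 72 h at 37 C; signals were normalised to artemisinin (0.29 uM) and vehicle wells.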

[12] = qHTS profiling of the MIPE4 collection as inhibitors of Plasmodium falciparum (HB3) proliferation (AID 743347);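 note: plate controls were DMSO vehicle wells for no effect and artemisinin wells for full effect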; conditions: P. falciparum HB3 in erythrocytes, SYBR Green DNA, 72 h; at 28.5 µM (top of the series) unless noted
Outline: as §1
Throughout, for efficacy: 0% is about no effect.

NS(=O)(=O)Cc1noc2ccccc12
inactive: efficacy [1] -13.2% | outcome [2] | outcome [3] | outcome [4] | outcome [5] | outcome [6] | outcome [7] | outcome [8] | outcome [9] | outcome [10]

CCOc1ccccc1OCCN[C@H](C)Cc1ccc(OC)c(S(N)(=O)=O)c1
inactive: efficacy [1] -10.5% | outcome [2] | outcome [3] | outcome [4] | outcome [5] | outcome [6] | outcome [7] | outcome [8] | outcome [9] | outcome [10]

CCOc1ccc2ccccc2c1C(=O)N[C@@H]1C(=O)N2[C@@H]1SC(C)(C)[C@@H]2C(=O)O
inactive: efficacy [1] 20.5% | outcome [2] | outcome [3] | outcome [4] | outcome [5] | outcome [6] | outcome [7] | outcome [8] | outcome [9] | outcome [10]

Nc1nnc(-c2cccc(Cl)c2Cl)c(N)n1
inactive: efficacy [1] -18.2% | outcome [2] | outcome [3] | outcome [4] | outcome [5] | outcome [6] | outcome [7] | outcome [8] | outcome [9] | outcome [10]

CC(=O)O[C@]1(C(C)=O)CC[C@H]2[C@@H]3C=C(C)C4=CC(=O)CC[C@]4(C)[C@H]3CC[C@@]21C
inactive: efficacy [1] 20% | outcome [2] | outcome [3] | outcome [4] | outcome [5] | outcome [6] | outcome [7] | outcome [8] | outcome [9] | outcome [10]

CNS(=O)(=O)CCc1ccc2[nH]cc(C3CCN(C)CC3)c2c1
inactive: efficacy [1] -15% | outcome [2] | outcome [3] | outcome [4] | outcome [5] | outcome [6] | outcome [7] | outcome [8] | outcome [9] | outcome [10]

Cc1ccc(C(=O)c2cc(O)c(O)c([N+](=O)[O-])c2)cc1
inactive: efficacy [1] 31.1% | outcome [2] | outcome [3] | outcome [4] | outcome [5] | outcome [6] | outcome [7] | outcome [8] | outcome [9] | outcome [10]

COc1cc(C(=O)NCc2ccc(OCCN(C)C)cc2)cc(OC)c1OC
inactive: efficacy [1] 33.3% | outcome [2] | outcome [3] | outcome [4] | outcome [5] | outcome [6] | outcome [7] | outcome [8] | outcome [9] | outcome [10]

O=C(O)CCNC(=O)c1ccc(N=Nc2ccc(O)c(C(=O)O)c2)cc1
inactive: efficacy [1] -11.9% | outcome [2] | outcome [3] | outcome [4] | outcome [5] | outcome [6] | outcome [7] | outcome [8] | outcome [9] | outcome [10]

CC(=O)N[C@@H](CS)C(=O)O
inactive: efficacy [1] -17.9% | outcome [2] | outcome [3] | outcome [4] | outcome [5] | outcome [6] | outcome [7] | outcome [8] | outcome [9] | outcome [10]

O=C(c1ccccc1)c1ccc2n1CCC2C(=O)O (stereo not given)
inactive: efficacy [1] 22% | outcome [2] | outcome [3] | outcome [4] | outcome [5] | outcome [6] | outcome [7] | outcome [8] | outcome [9] | outcome [10]

O=C(CCCCCCC(=O)Nc1ccccc1)NO
inactive: efficacy [1] -11.4% | outcome [2] | outcome [3] | outcome [4] | outcome [5] | outcome [6] | outcome [7] | outcome [8] | outcome [9] | outcome [10]

NCCC(O)(P(=O)(O)O)P(=O)(O)O
inactive: efficacy [1] -9.39% | outcome [2] | outcome [3] | outcome [4] | outcome [5] | outcome [6] | outcome [7] | outcome [8] | outcome [9] | outcome [10]

COc1nc(N)nc2c1ncn2[C@@H]1O[C@H](CO)[C@@H](O)[C@@H]1O
inactive: efficacy [1] -33.2% | outcome [2] | outcome [3] | outcome [4] | outcome [5] | outcome [6] | outcome [7] | outcome [8] | outcome [9] | outcome [10]

C[C@@H]1C[C@H]2[C@@H]3CCC4=CC(=O)C=C[C@]4(C)[C@@]3(F)[C@@H](O)C[C@]2(C)[C@@]1(O)C(=O)CO
inactive: efficacy [1] -13.7% | outcome [2] | outcome [3] | outcome [4] | outcome [5] | outcome [6] | outcome [7] | outcome [8] | outcome [9] | outcome [10]

CC(C)Nc1cccnc1N1CCN(C(=O)c2cc3cc(NS(C)(=O)=O)ccc3[nH]2)CC1
inactive: efficacy [1] -26% | outcome [2] | outcome [3] | outcome [4] | outcome [5] | outcome [6] | outcome [7] | outcome [8] | outcome [9] | outcome [10]

Cn1c(=O)c2c(ncn2CC(O)CO)n(C)c1=O (stereo not given)
inactive: efficacy [1] -15% | outcome [2] | outcome [3] | outcome [4] | outcome [5] | outcome [6] | outcome [7] | outcome [8] | outcome [9] | outcome [10]

CC[N+](C)(C)c1cccc(O)c1
inactive: efficacy [1] -13.4% | outcome [2] | outcome [3] | outcome [4] | outcome [5] | outcome [6] | outcome [7] | outcome [8] | outcome [9] | outcome [10]

NC(=O)NO
inactive: efficacy [1] 10% | outcome [2] | outcome [3] | outcome [4] | outcome [5] | outcome [6] | outcome [7] | outcome [8] | outcome [9] | outcome [10]

CN(C)CCc1c[nH]c2ccc(CS(=O)(=O)N3CCCC3)cc12
inactive: efficacy [1] -14.5% | outcome [2] | outcome [3] | outcome [4] | outcome [5] | outcome [6] | outcome [7] | outcome [8] | outcome [9] | outcome [10]

CCCCCOC(=O)Nc1nc(=O)n([C@@H]2O[C@H](C)[C@@H](O)[C@H]2O)cc1F
inactive: efficacy [1] 20.9% | outcome [2] | outcome [3] | outcome [4] | outcome [5] | outcome [6] | outcome [7] | outcome [8] | outcome [9] | outcome [10]

CC(C)(C)NC(=O)[C@@H]1CN(Cc2cccnc2)CCN1C[C@@H](O)C[C@@H](Cc1ccccc1)C(=O)N[C@H]1c2ccccc2C[C@H]1O
inactive: efficacy [1] -17.5% | outcome [2] | outcome [3] | outcome [4] | outcome [5] | outcome [6] | outcome [7] | outcome [8] | outcome [9] | outcome [10]

CC1(C)O[C@@H]2[C@@H](CO[C@@]3(COS(N)(=O)=O)OC(C)(C)O[C@@H]23)O1
inactive: efficacy [1] -13.6% | outcome [2] | outcome [3] | outcome [4] | outcome [5] | outcome [6] | outcome [7] | outcome [8] | outcome [9] | outcome [10]

CN(C)c1nc(N(C)C)nc(N(C)C)n1
inactive: efficacy [1] 14.8% | outcome [2] | outcome [3] | outcome [4] | outcome [5] | outcome [6] | outcome [7] | outcome [8] | outcome [9] | outcome [10]

Cc1cn([C@H]2C=C[C@@H](CO)O2)c(=O)[nH]c1=O
inactive: efficacy [1] 10.9% | outcome [2] | outcome [3] | outcome [4] | outcome [5] | outcome [6] | outcome [7] | outcome [8] | outcome [9] | outcome [10]

CCCc1cc(=O)[nH]c(=S)[nH]1
inactive: efficacy [1] 10.6% | outcome [2] | outcome [3] | outcome [4] | outcome [5] | outcome [6] | outcome [7] | outcome [8] | outcome [9] | outcome [10]

CC1(C)S[C@@H]2[C@H](NC(=O)Cc3ccccc3)C(=O)N2[C@H]1C(=O)O (tested in a mixture with another compound)
inactive: efficacy [1] -23.1% | outcome [2] | outcome [3] | outcome [4] | outcome [5] | outcome [6] | outcome [7] | outcome [8] | outcome [9] | outcome [10]

CNCCc1ccccn1
inactive: efficacy [1] -10.7% | outcome [2] | outcome [3] | outcome [4] | outcome [5] | outcome [6] | outcome [7] | outcome [8] | outcome [9] | outcome [10]

COc1ccccc1OCC(O)CN1CCN(CC(=O)Nc2c(C)cccc2C)CC1 (stereo not given)
inactive: efficacy [1] 29.5% | outcome [2] | outcome [3] | outcome [4] | outcome [5] | outcome [6] | outcome [7] | outcome [8] | outcome [9] | outcome [10]

CCCCN1C[C@H](O)[C@@H](O)[C@H](O)[C@H]1CO
inactive: efficacy [1] 19.9% | outcome [2] | outcome [3] | outcome [4] | outcome [5] | outcome [6] | outcome [7] | outcome [8] | outcome [9] | outcome [10]

CCCN[C@H]1CCc2nc(N)sc2C1
inactive: efficacy [1] -13.1% | outcome [2] | outcome [3] | outcome [4] | outcome [5] | outcome [6] | outcome [7] | outcome [8] | outcome [9] | outcome [10]

CCC1(c2ccccc2)C(=O)NCNC1=O
inactive: efficacy [1] -13.6% | outcome [2] | outcome [3] | outcome [4] | outcome [5] | outcome [6] | outcome [7] | outcome [8] | outcome [9] | outcome [10]

CS(=O)(=O)OCCCCOS(C)(=O)=O
inactive: efficacy [1] 19.1% | outcome [2] | outcome [3] | outcome [4] | outcome [5] | outcome [6] | outcome [7] | outcome [8] | outcome [9] | outcome [10]

CN(C)CCOC(C)(c1ccccc1)c1ccccn1 (stereo not given)
active: AC50 [5] 15.8 µM | AC50 [6] 14.1 µM | AC50 [9] 14.1 µM
inactive: efficacy [1] 20.1% | outcome [2] | outcome [3] | outcome [4] | outcome [7]

CC(=O)CCCCn1c(=O)c2c(ncn2C)n(C)c1=O
inactive: efficacy [1] -14.2% | outcome [2] | outcome [3] | outcome [4] | outcome [5] | outcome [6] | outcome [7] | outcome [8] | outcome [9] | outcome [10]

Nc1nc(F)nc2c1ncn2[C@@H]1O[C@H](CO)[C@@H](O)[C@@H]1O
31%: parasite growth, % of DMSO control [11]
inactive: efficacy [1] 16.7% | outcome [2] | outcome [3] | outcome [4] | outcome [5] | outcome [6] | outcome [7] | outcome [8] | outcome [9] | outcome [10]
81.8%: growth, % of control [12]

Cc1oncc1C(=O)Nc1ccc(C(F)(F)F)cc1
inactive: efficacy [1] -17.5% | outcome [2] | outcome [3] | outcome [4] | outcome [5] | outcome [6] | outcome [7] | outcome [8] | outcome [9] | outcome [10]

CCC1=C[C@@H]2CN(C1)Cc1c([nH]c3ccccc13)[C@@](C(=O)OC)(c1cc3c(cc1OC)N(C)[C@H]1[C@@](O)(C(=O)OC)[C@H](OC(C)=O)[C@]4(CC)C=CCN5CC[C@]31[C@@H]54)C2
active: AC50 [2] 0.112 µM | AC50 [5] 7.94 µM | AC50 [6] 2.51 µM
inactive: efficacy [1] -100% | outcome [3] | outcome [4] | outcome [7] | outcome [9] inactive [Channel type: confirmation] | outcome [10]

O=C1Nc2ccc(Cl)cc2[C@@](C#CC2CC2)(C(F)(F)F)O1
inactive: efficacy [1] -11.3% | outcome [2] | outcome [3] | outcome [4] | outcome [7]
active: AC50 [5] 17.8 µM | AC50 [6] 22.4 µM | AC50 [9] 22.4 µM

Cc1cccc(Nc2ccccc2C(=O)O)c1C
inactive: efficacy [1] 32.2% | outcome [2] | outcome [3] | outcome [4] | outcome [5] | outcome [6] | outcome [7] | outcome [8] | outcome [9] | outcome [10]

Oc1ccc(C2CNCCc3c2cc(O)c(O)c3Cl)cc1 (stereo not given)
inactive: efficacy [1] 16.5% | outcome [2] | outcome [3] | outcome [4] | outcome [5] | outcome [6] | outcome [7] | outcome [9]
